Measured values taken from PubChem BioAssay (NCATS).
Records with an inconclusive call do not appear. Calls come from the whole dose curve; as a rule, active = well fitted activation curve with a large enough effect in the main read-out, with a control signal flat (not every such curve was filed as active); inconclusive = small, poorly fitted or top-dose-only effect, or effect the other way, or a change in a side signal; inactive = flat fitted curve, though single readings scatter.

Target: 3',5'-cyclic-AMP phosphodiesterase 4B (Homo sapiens) (UniProt Q07343)
Sequence (Q07343 whole entry, looked up): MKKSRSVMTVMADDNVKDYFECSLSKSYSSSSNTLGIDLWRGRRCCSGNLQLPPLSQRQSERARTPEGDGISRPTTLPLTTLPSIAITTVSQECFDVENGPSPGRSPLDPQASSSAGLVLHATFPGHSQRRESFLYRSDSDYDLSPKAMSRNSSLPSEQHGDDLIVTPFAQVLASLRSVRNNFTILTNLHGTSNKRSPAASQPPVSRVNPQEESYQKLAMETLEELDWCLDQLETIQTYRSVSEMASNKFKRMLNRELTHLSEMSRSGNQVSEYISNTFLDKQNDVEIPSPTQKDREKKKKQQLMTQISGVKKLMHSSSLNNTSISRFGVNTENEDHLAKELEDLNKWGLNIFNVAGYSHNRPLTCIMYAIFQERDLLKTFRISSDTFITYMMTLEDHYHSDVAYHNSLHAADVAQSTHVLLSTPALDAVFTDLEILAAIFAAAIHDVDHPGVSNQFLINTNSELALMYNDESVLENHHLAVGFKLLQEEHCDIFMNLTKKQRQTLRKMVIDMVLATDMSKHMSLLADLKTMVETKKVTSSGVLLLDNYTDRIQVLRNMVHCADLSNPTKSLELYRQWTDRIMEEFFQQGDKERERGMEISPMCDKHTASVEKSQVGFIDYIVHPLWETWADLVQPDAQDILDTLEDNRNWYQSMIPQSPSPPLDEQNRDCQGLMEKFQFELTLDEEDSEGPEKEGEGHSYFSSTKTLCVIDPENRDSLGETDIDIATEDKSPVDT
Assay: qHTS Assay for Inhibitors of PDE-IV (AID 607); note: % of control where 0% means no effect
Conditions: HEK293 ACTOne CNG channel cells, membrane potential fluorescence; series mostly up to 22.9 µM; activation (PDE inhibition): at the top concentration
Procedure, shortened: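 The readout is membrane depolarisation from a cAMP-sensing CNG channel, detected with a potential dye at ex 535/em 590. Cells were HEK293-derived (endogenous PDE-IV) at 1000 cells/well, titrated up to 22.9 uM final.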

Activation (PDE inhibition), inactive:
COC(=O)[C@@]1(Cc2ccc(OC)cc2)[C@H]2c3cc(C(=O)N(C)C)n(Cc4ccccn4)c3C[C@H]2CN1C(=O)c1ccccc1 -6.15%
COC(=O)[C@@]1(Cc2ccc(F)cc2)[C@H]2c3cc(C(=O)N(C)C)n(CCc4ccc(OC)c(Br)c4)c3C[C@H]2CN1C(=O)c1ccccc1 -5.56%
COC(=O)[C@@]1(Cc2ccccc2)[C@H]2c3cc(C(=O)N(C)C)n(Cc4ccc(S(C)(=O)=O)cc4)c3C[C@H]2CN1C(=O)c1ccccc1 5.98%
COC(=O)[C@@]1(Cc2ccc(OC)cc2)[C@H]2c3cc(C(=O)N4CCCC4)n(CCF)c3C[C@H]2CN1C(=O)c1ccccc1 7.92%
COC(=O)[C@@]1(Cc2ccc(F)cc2)[C@H]2c3cc(C(=O)N(C)C)n(CCO)c3C[C@H]2CN1C(=O)c1ccccc1 5.47%
COC(=O)[C@@]1(Cc2ccc(F)cc2)[C@H]2c3cc(C(=O)N4CCCC4)n(Cc4ccc(C(F)(F)F)nc4)c3C[C@H]2CN1C(=O)c1ccccc1 -3.34%
COC(=O)[C@@]1(Cc2ccc(F)cc2)[C@H]2c3cc(C(=O)N4CCCC4)n(Cc4cc(C)n(C)n4)c3C[C@H]2CN1C(=O)c1ccccc1 7.8%
COc1ccc(CNC(=O)[C@H]2C[C@@H]2[C@H](NP(=O)(c2ccccc2)c2ccccc2)c2ccccc2)cc1OC 13%
COC(=O)[C@@]1(Cc2ccccc2)[C@H]2c3cc(C(=O)N(C)C)n(CCO)c3C[C@H]2CN1C(=O)c1ccccc1 5.34%
COC(=O)[C@@]1(Cc2ccc(F)cc2)[C@H]2c3cc(C(=O)N4CCCC4)n(CC4CC4)c3C[C@H]2CN1C(=O)c1ccccc1 -1.54%
O=C(NCc1ccccn1)[C@@H]1C[C@H]1[C@@H](NP(=O)(c1ccccc1)c1ccccc1)c1ccccc1 -2.23%
O=C(NCC1CC1)[C@@H]1C[C@H]1[C@@H](NP(=O)(c1ccccc1)c1ccccc1)c1ccccc1 17.4%
COC(=O)[C@@]1(Cc2ccc(OC)cc2)[C@H]2c3cc(C(=O)N4CCCC4)n(Cc4ccccn4)c3C[C@H]2CN1C(=O)c1ccccc1 7.48%
COC(=O)[C@@]1(Cc2ccc(OC)cc2)[C@H]2c3cc(C(=O)N(C)C)n(Cc4ccc(OC)c(OC)c4)c3C[C@H]2CN1C(=O)c1ccccc1 4.98%
COC(=O)[C@@]1(Cc2ccc(F)cc2)[C@H]2c3cc(C(=O)N4CCCC4)n(CCSCCO)c3C[C@H]2CN1C(=O)c1ccccc1 -9.03%
C[C@@H](C(=O)NCc1ccccc1)[C@@H]1C[C@@]1(C)[C@@H](NC(=O)OCc1ccccc1)c1ccccc1 17.3%
COC(=O)[C@@]1(Cc2ccc(F)cc2)[C@H]2c3cc(C(=O)N(C)C)n(Cc4cc(C)n(C)n4)c3C[C@H]2CN1C(=O)c1ccccc1 -5.33%
Cc1cc(CNC(=O)[C@H](C)[C@@H]2C[C@@]2(C)[C@@H](NC(=O)OCc2ccccc2)c2ccccc2)nn1C 17.8%
COC(=O)[C@@]1(Cc2ccc(F)cc2)[C@H]2c3cc(C(=O)N(C)C)n(Cc4ccc(O)c(OC)c4)c3C[C@H]2CN1C(=O)c1ccccc1 -1.71%
Cc1ccc(CNC(=O)[C@H](C)[C@H]2C[C@]2(C)[C@H](NC(=O)OCc2ccccc2)c2ccccc2)o1 2.1%
COC(=O)[C@@]1(Cc2ccc(OC)cc2)[C@H]2c3cc(C(=O)N(C)C)n(Cc4c(CO)[nH]cc(C)c4=O)c3C[C@H]2CN1C(=O)c1ccccc1 4.14%
COC(=O)[C@@]1(Cc2ccc(OC)cc2)[C@H]2c3cc(C(=O)N(C)C)n(Cc4cc(F)c(F)c(F)c4)c3C[C@H]2CN1C(=O)c1ccccc1 7.68%
COC(=O)[C@@]1(Cc2ccc(OC)cc2)[C@H]2c3cc(C(=O)N(C)C)n(Cc4ccc(Cl)c(C(F)(F)F)c4)c3C[C@H]2CN1C(=O)c1ccccc1 -19.7%
C[C@@H](C(=O)NCC1CC1)[C@@H]1C[C@@]1(C)[C@@H](NC(=O)OCc1ccccc1)c1ccccc1 20.5%
COC(=O)[C@@]1(Cc2ccccc2)[C@H]2c3cc(C(=O)N4CCCC4)[nH]c3C[C@H]2CN1C(=O)c1ccccc1 14.2%
COC(=O)[C@@]1(Cc2ccc(F)cc2)[C@H]2c3cc(C(=O)N4CCCC4)n(Cc4cc(F)cc5c4OCOC5)c3C[C@H]2CN1C(=O)c1ccccc1 3.01%
COC(=O)[C@@]1(Cc2ccccc2)[C@H]2c3cc(C(=O)N(C)C)n(CCF)c3C[C@H]2CN1C(=O)c1ccccc1 9.14%
COC(=O)[C@@H]1C[C@H]1[C@@H](NS(=O)(=O)c1ccccc1)c1ccccc1 7.98%
COC(=O)[C@@]1(Cc2ccc(F)cc2)[C@H]2c3cc(C(=O)N(C)C)n(CCc4ccc(O)c(O)c4)c3C[C@H]2CN1C(=O)c1ccccc1 6.44%
COC(=O)[C@@]1(Cc2ccc(F)cc2)[C@H]2c3cc(C(=O)N(C)C)n(CCF)c3C[C@H]2CN1C(=O)c1ccccc1 -4.14%
C[C@@H](C(=O)NCC1CC1)[C@H]1C[C@]1(C)[C@H](NC(=O)OCc1ccccc1)c1ccccc1 19.3%
COC(=O)[C@@]1(Cc2ccc(F)cc2)[C@H]2c3cc(C(=O)N(C)C)n(CCN4CCOCC4)c3C[C@H]2CN1C(=O)c1ccccc1 -1.3%
COC(=O)[C@@]1(Cc2ccc(OC)cc2)[C@H]2c3cc(C(=O)N(C)C)n(CCc4ccccn4)c3C[C@H]2CN1C(=O)c1ccccc1 -0.709%
COC(=O)[C@@]1(Cc2ccccc2)[C@H]2c3cc(C(=O)N(C)C)n(Cc4c(CO)[nH]cc(C)c4=O)c3C[C@H]2CN1C(=O)c1ccccc1 -14.9%
COC(=O)[C@@]1(Cc2ccccc2)[C@H]2c3cc(C(=O)N(C)C)n(Cc4cc(F)c(F)c(F)c4)c3C[C@H]2CN1C(=O)c1ccccc1 -17.5%
CCC/C=C(\CCC)C(NC(=O)OCC(C)C)c1ccccc1 (stereo not given) -0.764%
COC(=O)[C@@]1(Cc2ccc(OC)cc2)[C@H]2c3cc(C(=O)N4CCCC4)n(Cc4ccsc4Br)c3C[C@H]2CN1C(=O)c1ccccc1 13.4%
CCc1c2c(nc3ccccc13)OC(C)C2 (stereo not given) 9.21%
COC(=O)[C@@]1(Cc2ccc(OC)cc2)[C@H]2c3cc(C(=O)N(C)C)n(Cc4nc5ccccc5[nH]4)c3C[C@H]2CN1C(=O)c1ccccc1 -7.06%
C[C@@H](C(=O)N[C@@H](CO)Cc1ccccc1)[C@@H]1C[C@@]1(C)[C@@H](NC(=O)OCc1ccccc1)c1ccccc1 0.908%
